Bioassay records from PubChem.
A selection: hits, their analogues and other compounds. The true share with any hit is near 4.1%.
PolyA inhibitor: inhibitors of polyadenylation in S. cerevisiae | S. cerevisiae SKY197-pL101 polyadenylation reporter, beta-gal luminescence; efflux-impaired pdr1/pdr3 knockout yeast; score 100 = 6 SD above DMSO | activity score, % at 12 µM | hit rate 0.02% among 300,000 | AID 1875;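 active = lowest replicate activity score at least 50, where 100 means six control SD above control mean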;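 note: yeast exposed to compound for 9 h at 30 °C; higher score means more reporter readthrough which indicates perturbed polyadenylation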
DAX1 inh-1: inhibitors of human orphan nuclear receptor DAX1 (NR0B1); P51843; HEK293 Gal4-DAX1 luciferase reporter, luminescence; inhibition, % at 6.75 µM; hit rate 0.99% among 340,000;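 active = inhibition above the mean over all tested compounds plus 3 SD, cut at about 4.2% in these data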;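 note: inhibition shows as a rise in luminescence from relieved DAX1 repression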
Target sequence (P51843 207-470 limits assumed): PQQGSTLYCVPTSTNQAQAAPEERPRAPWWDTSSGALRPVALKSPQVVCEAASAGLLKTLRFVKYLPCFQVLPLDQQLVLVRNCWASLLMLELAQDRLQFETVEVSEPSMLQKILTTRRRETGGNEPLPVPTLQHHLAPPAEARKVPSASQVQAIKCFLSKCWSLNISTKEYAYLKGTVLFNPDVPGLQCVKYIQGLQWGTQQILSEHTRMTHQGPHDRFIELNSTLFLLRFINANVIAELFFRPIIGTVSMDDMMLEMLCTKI
hgDAF-12 ag: activates the H. glycines DAF-12 receptor ligand-binding domain; HEK293 GAL4-hgDAF12 UAS-luciferase reporter, agonist luminescence; normalized to butyrate control; activation, % at 6.8 µM; hit rate 1.8% among 370,000; AID 687014;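 active = activation above a cutoff set at the mean of all screened compounds plus 3 SD, cut at about 10% in these data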
hcDAF12 agonist: H. contortus DAF-12 activation, primary screen; HEK293 hcDAF-12 lit1-tk-luc reporter, luminescence; 0% DMSO, 100% Δ7-dafachronic acid; AID 652067; activation, % at 6.8 µM; hit rate 1.4% among 370,000;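 active = activation above the mean of all tested compounds plus 3 SD, cut at about 5.5% in these data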
ssDAF-12 act: activators of S. stercoralis DAF-12 nuclear receptor; HEK293 ssDAF-12/GRIP1 lit1-tk-luc reporter, luminescence; % of 3 µM dafachronic acid response; activation, % at 6.8 µM; hit rate 1% among 370,000; AID 652126;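 active = activation above the mean over all tested compounds plus 3 SD, cut at about 0.9% in these data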
DAX1 inh-2: blocks DAX1 repression of SF-1 activated StAR promoter; AID 652010; hit rate 1.1% among 370,000; HEK293T StAR-luciferase reporter, SF-1/DAX-1 repression relief; inhibition, % at 6.8 µM;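 active = inhibition above the mean over all tested compounds plus 3 SD, cut at about 3.6% in these data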;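 note: higher inhibition means more luminescence from relief of DAX-1 repression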
LXR ag: counter-screen for hcDAF-12 agonists: agonists of human LXR-beta; AID 743027; HEK293 Gal4-LXR tk-luc reporter, luminescence, 24 h; normalized: DMSO 0%, positive control 100%; 3,400 tested, under 10 active; activation, % at 6.8 µM; shares compounds with hcDAF12 agonist;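 active = mean percent activation of the reporter above a cutoff set as the average over tested compounds plus their standard deviation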
Target sequence (P55055 whole entry, looked up, the tested form may be a part): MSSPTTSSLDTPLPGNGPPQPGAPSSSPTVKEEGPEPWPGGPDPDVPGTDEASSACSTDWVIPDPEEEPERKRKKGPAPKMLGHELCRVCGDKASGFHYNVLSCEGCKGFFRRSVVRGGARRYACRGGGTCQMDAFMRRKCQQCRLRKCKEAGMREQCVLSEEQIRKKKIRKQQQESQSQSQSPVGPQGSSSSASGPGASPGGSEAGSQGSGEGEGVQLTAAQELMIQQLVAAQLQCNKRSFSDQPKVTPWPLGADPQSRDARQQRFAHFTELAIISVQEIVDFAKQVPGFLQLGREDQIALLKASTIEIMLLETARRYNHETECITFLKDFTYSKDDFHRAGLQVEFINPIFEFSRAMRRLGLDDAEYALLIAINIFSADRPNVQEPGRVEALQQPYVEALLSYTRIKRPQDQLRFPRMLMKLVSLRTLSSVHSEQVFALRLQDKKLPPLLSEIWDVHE
hcDAF12 ag: confirmation of H. contortus DAF-12 agonists; shares compounds with hcDAF12 agonist; HEK293 hcDAF-12 lit1-tk-luc reporter, luminescence; % of Δ7-dafachronic acid response; activation, % at 6.8 µM; hit rate 61% among 3,400; AID 743032;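 active = mean activation across triplicate tests above the threshold derived from the earlier primary screen, cut at about 5.5% in these data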
Of the large screens only hits and unclear results are named; the others gave an inactive call (follow-up assays come after a bar, where shown).

Cc1ccc(OCCCC(=O)Nc2nc3ccccc3[nH]2)cc1	none
CCCOc1ccc(CN(CCO)CCO)cc1[N+](=O)[O-]	hcDAF12 agonist 7.3 (no result: PolyA inhibitor) | LXR ag inactive | hcDAF12 ag inactive
Cc1ccc2c(c1)NC(=O)C(CC(=O)NCCCN1CCCCC1C)O2 (centres undefined)	none
O=C(Nc1nccs1)C(=O)c1c[nH]c2ccccc12	hcDAF12 agonist 6.5, ssDAF-12 act 1.8 | LXR ag inactive | hcDAF12 ag 8.0
O=C(CSC(=S)N1CCCCC1)c1ccccc1	none
O=C(c1ccc(-c2nc3ccccc3s2)o1)N1CCN(c2ccccc2O)CC1	hcDAF12 agonist 6.8 | LXR ag inactive | hcDAF12 ag inactive
Cc1ccc(-n2c3c(cc(C(=O)NC4CCSC4=O)c2=O)C(=O)CC(C)(C)C3)cc1 (centres undefined)	hcDAF12 agonist 6.9 | LXR ag inactive | hcDAF12 ag inactive
COc1cc(-c2nnc(-c3ccccc3)o2)cc(OC)c1OC	none
Oc1ccccc1-c1n[nH]c(-c2ccccc2O)n1	hgDAF-12 ag 12.6, hcDAF12 agonist 7.1, ssDAF-12 act 1.4 (no result: PolyA inhibitor) | LXR ag inactive | hcDAF12 ag 9.6
O=c1[nH]c(N/N=C/c2ccc(O)cc2)nc2ccccc12	none
COCCCNc1nc2c(-c3ccc(C)cc3)nnn2c2ccccc12	hgDAF-12 ag 12, hcDAF12 agonist 8.0, ssDAF-12 act 3.6 | LXR ag inactive | hcDAF12 ag 8.0
Clc1ccccc1-c1nc(-c2ccccc2)n[nH]1	hgDAF-12 ag 12.5, hcDAF12 agonist 14.7 | LXR ag inactive | hcDAF12 ag 6.6
CC1=C(C(=O)N2CCOCC2)CC(CC(=O)NCc2cccc3ccccc23)C(=O)N1Cc1ccccc1 (centres undefined)	none (no result: PolyA inhibitor)
Nn1c(-c2cccs2)nc2sc3c(c2c1=O)CCCC3	hgDAF-12 ag 12, hcDAF12 agonist 21, ssDAF-12 act 2.0 | LXR ag inactive | hcDAF12 ag 11
CCOC(=O)c1sc(NC(=O)c2ccc(CC)s2)nc1C	none
O=C(CN1CCCCCC1)N/N=C/c1ccc2ccccc2c1	hcDAF12 agonist 8.1 | LXR ag inactive | hcDAF12 ag inactive
COCC(=O)N(c1ccc(C(C)(C)C)cc1)C(C(=O)NC(C)(C)C)c1cccnc1 (centres undefined)	none (no result: PolyA inhibitor, DAX1 inh-1, DAX1 inh-2)
Cc1nnc(-n2cccc2)s1	hcDAF12 agonist 7.2 (no result: PolyA inhibitor, DAX1 inh-1) | LXR ag inactive | hcDAF12 ag inactive
Cc1ccc(/C=C/C(=O)C2C(=O)c3ccccc3C2=O)cc1	hcDAF12 agonist 8.7 | LXR ag inactive | hcDAF12 ag 12
CCCC(=O)Nc1c2c(nn1-c1cccc(C)c1C)CS(=O)(=O)C2	PolyA inhibitor inconclusive, hcDAF12 agonist 8.1 | LXR ag inactive | hcDAF12 ag inactive
CN(c1ccccc1)S(=O)(=O)c1cccc(C(=O)NCCc2c[nH]c3ccccc23)c1	none
CC(=O)Nc1ccc(-c2cc(-c3ccccc3)nc(-c3ccccc3)n2)cc1	none
O=C(Cc1nc2ccccc2[nH]c1=O)c1ccccc1	hgDAF-12 ag 11.2, hcDAF12 agonist 8.1, ssDAF-12 act 1.2 | LXR ag inactive | hcDAF12 ag 9.9
Cc1ccsc1/C=C1\CCc2ccccc2C1=O	hcDAF12 agonist 12.1, ssDAF-12 act 1.4 | LXR ag inactive | hcDAF12 ag 14.0
O=C(Nc1ccc2oc(-c3ccncc3)nc2c1)c1ccc2c(c1)OCO2	none
Cn1ccc(C(=O)N/N=C/c2c[nH]c3ccccc23)n1	hcDAF12 agonist 12.1, ssDAF-12 act 0.9 | LXR ag inactive | hcDAF12 ag inactive
CC1CN(c2ccnc3cc(Cl)ccc23)CCN1C(=O)c1ccc(Cl)cc1 (centres undefined)	none (no result: PolyA inhibitor, DAX1 inh-1, DAX1 inh-2)
Clc1ccccc1-c1ccc(/C=N/Nc2nncc(-c3ccccc3)n2)o1	hcDAF12 agonist 10.3 | LXR ag inactive | hcDAF12 ag inactive
CCOC(=O)c1cc(C#N)c(SCC(=O)O)[nH]c1=O	none
COc1ccc(-n2nc(C(=O)Nc3ccc4c(c3)OCO4)c3ccccc3c2=O)cc1	none
COc1cc(=O)[nH]c(SC(C)C(=O)Nc2ccc3ccccc3c2)n1 (centres undefined)	none
O=C(Cn1ncc(N2CCOCC2)c(Br)c1=O)c1ccc(Cl)cc1	none
COC(=O)[C@]12CCCCC=C1N(Cc1ccc(OC)cc1)C(=O)[C@@H]2CC(=O)N1CCN(C(=O)c2ccco2)CC1	none (no result: PolyA inhibitor, DAX1 inh-1)
COc1ccc(N/C(C)=C/C(=O)c2ccccc2)cc1	none
O=CN1Cc2[nH]c3ccccc3c2N(c2ccc(Cl)cc2)C1=O	hcDAF12 agonist 7.0, ssDAF-12 act 1.1 | LXR ag inactive | hcDAF12 ag inactive
CC(=O)c1cccc(NC(=O)c2cnn3c(C)cc(C)nc23)c1	none (no result: PolyA inhibitor, DAX1 inh-1, DAX1 inh-2)
C=CCN(CC#CC1=CCCCC1)Cc1ccccc1	none (no result: PolyA inhibitor, DAX1 inh-1)
COc1ccc2c(c1OC)C(=O)N1c3ccccc3SC21 (centres undefined)	hgDAF-12 ag 11.7, hcDAF12 agonist 8.8 | LXR ag inactive | hcDAF12 ag 7.5
Cc1cc(CN(C)C(=O)c2ccc3nc(Cc4ccccc4F)oc3c2)n[nH]1	none
Cn1c(SCC(=O)Nc2cccc(F)c2)nc2c([nH]c3ccccc32)c1=O	hcDAF12 agonist 6.7 | LXR ag inactive | hcDAF12 ag inactive
O=C(O)c1cc(N/N=C/c2c[nH]c3ccccc23)ccc1Cl	hcDAF12 agonist 8.6, ssDAF-12 act 3.2 | LXR ag inactive | hcDAF12 ag 10.4
COC(=O)[C@]12C[C@H](CC(=O)N3CCN(C(=O)C4CC4)CC3)C(=O)N(Cc3ccccc3)C1=C[C@H](C1CCCC1)O[C@@H]2C	none (no result: PolyA inhibitor, DAX1 inh-1)
Cc1ccc(NC(=O)c2c(Cl)n(C)c3ccccc23)cc1	hcDAF12 agonist 7.0, ssDAF-12 act 1.1 | LXR ag inactive | hcDAF12 ag 10.6
COc1ccc(CNC(=O)O[C@H]2CC[C@@]34CCCN3C(=O)CCC[C@H]4[C@H]2C)cc1OC	none (no result: PolyA inhibitor, DAX1 inh-1, DAX1 inh-2)
CC(=O)CC[C@@H]1CC[C@]2(CCCN(S(=O)(=O)c3ccccc3)C2)O1	none (no result: PolyA inhibitor, DAX1 inh-1)
CC(C)CN(CC(C)C)C(=O)c1ccc2c(c1)NC(=O)C(C)(C)O2	none (no result: PolyA inhibitor, DAX1 inh-1)
COc1ccccc1C1CC(c2ccco2)=NN1S(C)(=O)=O (centres undefined)	none
Cc1csc2ncc(C(=O)Nc3ccon3)c(=O)n12	hcDAF12 agonist 9.5 | LXR ag inactive | hcDAF12 ag inactive
CCSc1ncc(/C=N/Nc2ccc(Cl)cc2)n1C	hcDAF12 agonist 12, ssDAF-12 act 1.6 | LXR ag inactive | hcDAF12 ag 10.0
Cn1cc(/C=N\NC(=O)c2cccs2)c2ccccc21	DAX1 inh-1 6.1, hgDAF-12 ag 13.0, hcDAF12 agonist 6.8 | LXR ag inactive | hcDAF12 ag inactive
CCOc1ccc(NC(=S)NC(=O)C2CCCC2)cc1	none
Cc1c(C(=O)/C=C/c2cccs2)oc2ccc(F)cc12	hgDAF-12 ag 12.3, hcDAF12 agonist 8.3 | LXR ag inactive | hcDAF12 ag 13.9
